High-throughput results from PubChem.
An excerpt weighted towards active compounds, which were near 7.6% of everything screened.
MCF10A rereplic: inducers of DNA re-replication in MCF 10A breast cells; Potency, µM (titrated, usually from 46.1 µM), without a hit: top-dose activity, positive = re-replication, usual class: activators; AID 624296; 350,000 tested, 2.9% active; MCF 10A DNA re-replication, Hoechst nuclear intensity, 48 h; further: potency means the concentration at half of the fitted maximal effect; % of control where 0% means no effect; nearly all actives have a fitted effect of over 50% in size
KB-3-1 tox: KB-3-1 parental cell cytotoxicity; 400,000 tested, 1.4% active; Potency, µM (series often up to 46.1 µM), hits mostly cytotoxic; AID 1347075; KB-3-1 viability, CellTiter-Glo ATP luminescence, 72 h; further: potency means the concentration at half of the fitted maximal effect; on the % scale 0 is the no-effect control and ±100 the full control effect; nearly all actives have a fitted effect of over 60% in size
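Luminescent ATP read-out (CellTiter-Glo) measures survival of drug-naive KB-3-1 cells after 72 h compound exposure at 37 °C. Titration series was screened from lowest to highest concentration, with DMSO vehicle plates as background controls.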
KB-V1 cytotox: KB-V1 MDR subline cytotoxicity; Potency, µM (top dose mostly 46.1 µM), hits mostly cytotoxic; AID 1347076; 400,000 tested, 3.4% active; KB-V1 MDR cells viability, CellTiter-Glo, 72 h; further: potency means the concentration at half of the fitted maximal effect; on the % scale 0 is the no-effect control and ±100 the full control effect; nearly all actives have a fitted effect of over 60% in size
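Drug-selected KB-V1 cells, grown in DMEM lacking phenol red with 10% FBS, receive compound titrations; after three days at 37 degrees C, surviving cell ATP is quantified by CellTiter-Glo luminescence and responses normalized and curve-fitted.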
SW480 rereplic: inducers of DNA re-replication in SW480 colon cancer cells | 340,000 tested, 1.8% active | Potency, µM (doses to about 46.1 µM), without a hit: at the top dose re-replication activation, hits mostly activators | AID 624297 | SW480 DNA re-replication, Hoechst DNA content imaging, 48 h; further: potency means the concentration at half of the fitted maximal effect; % of control where 0% means no effect; nearly all actives have a fitted effect of over 55% in size
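First, 250 cells per well were seeded. Next, compound or vehicle (23 nL) was pinned in, plates sat 48 hr at 37 C. Finally Hoechst was added for 40 min before fluorescence scanning.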
hERG WT inh: blocks the wildtype human KCNH2 potassium channel. Q12809. U2OS, BacMam KCNH2, thallium flux FluxOr; hits give low values. activity change, % at 1.84 µM. 340,000 tested, 0.37% active;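 active means maximum activity change below -70%; inconclusive means maximum activity change between -70% and -50%; inactive means maximum activity change above -50%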; further: on the % scale 0 is the no-effect control and ±100 the full control effect
Target sequence (Q12809 whole entry, looked up): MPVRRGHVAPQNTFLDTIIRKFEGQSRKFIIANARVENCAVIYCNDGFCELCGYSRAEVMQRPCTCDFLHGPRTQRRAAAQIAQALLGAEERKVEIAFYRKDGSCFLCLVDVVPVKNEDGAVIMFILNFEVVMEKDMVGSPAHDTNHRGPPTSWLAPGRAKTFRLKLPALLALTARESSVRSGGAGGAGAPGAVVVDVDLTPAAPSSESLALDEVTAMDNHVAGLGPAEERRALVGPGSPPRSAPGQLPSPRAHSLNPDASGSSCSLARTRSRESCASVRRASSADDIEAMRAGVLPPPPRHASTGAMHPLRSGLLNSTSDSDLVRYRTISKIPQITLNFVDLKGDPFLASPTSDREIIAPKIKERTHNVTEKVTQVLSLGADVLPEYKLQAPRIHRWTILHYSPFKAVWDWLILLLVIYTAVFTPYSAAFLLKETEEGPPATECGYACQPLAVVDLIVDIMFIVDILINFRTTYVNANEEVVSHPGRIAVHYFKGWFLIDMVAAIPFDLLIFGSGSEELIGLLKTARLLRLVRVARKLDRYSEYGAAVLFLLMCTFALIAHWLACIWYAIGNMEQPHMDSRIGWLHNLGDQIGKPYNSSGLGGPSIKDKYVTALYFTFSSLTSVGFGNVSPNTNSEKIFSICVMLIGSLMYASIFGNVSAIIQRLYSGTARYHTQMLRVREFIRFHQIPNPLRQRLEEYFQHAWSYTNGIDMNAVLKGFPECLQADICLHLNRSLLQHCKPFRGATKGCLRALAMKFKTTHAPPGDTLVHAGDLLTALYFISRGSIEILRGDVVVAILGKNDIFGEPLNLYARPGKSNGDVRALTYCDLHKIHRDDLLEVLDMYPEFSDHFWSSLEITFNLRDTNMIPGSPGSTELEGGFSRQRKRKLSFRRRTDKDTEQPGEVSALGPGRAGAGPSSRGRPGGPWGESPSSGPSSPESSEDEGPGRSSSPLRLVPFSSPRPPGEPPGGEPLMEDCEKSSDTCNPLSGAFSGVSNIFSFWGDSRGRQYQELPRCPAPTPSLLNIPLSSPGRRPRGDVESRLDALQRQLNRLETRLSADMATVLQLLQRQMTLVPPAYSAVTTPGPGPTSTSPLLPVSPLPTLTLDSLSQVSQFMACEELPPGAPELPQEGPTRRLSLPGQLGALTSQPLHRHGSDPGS
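U2OS cells transduced with wild-type KCNH2 virus are loaded with FluxOr dye for 45 min, and thallium flux is measured in kinetic reads before and after stimulation buffer. Rate constants are normalized to DMSO controls.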
KCNH2 3.1 inh: inhibitors of human KCNH2 3.1 potassium channel isoform. U2OS KCNH2 3.1, thallium flux FluxOr; hits give low values. activity change, % (tested at about 1.8 µM). 340,000 tested, 0.95% active. AID 720553;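 active means maximum activity change below -70%; inconclusive means maximum activity change from -70% to -50%; inactive means maximum activity change above -50%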;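 further: thallium influx rate constant from kinetic fluorescence after stimulation buffer; on the % scale 0 is the no-effect control and ±100 the full control effect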
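Virally transduced U2OS (3.1 isoform, 4 h infection in dark at RT) → overnight 37 C → FluxOr + Red40 in HBSS/HEPES, 45 min → stimulation buffer, 2 min kinetic read → rate constant vs DMSO controls.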
* marks the source's active call; other numbers are inactive results; i = inactive; ? = inconclusive; . = no result shown. Unless noted, the call rests on the fitted dose curve; in most records, active means well fitted curve in the direction sought with a large enough effect; inconclusive means small, poorly fitted or top-dose-only effect, or another doubt; inactive means no such curve, though single readings can be large; an effect the other way counts as inactive or inconclusive.

SMILES	MCF10A rereplic	KB-3-1 tox	KB-V1 cytotox	SW480 rereplic	hERG WT inh	KCNH2 3.1 inh
COc1cc(SC)ccc1C(=O)Nc1ccncc1	0%	i	?	-87%	.	-5
CCS(=O)(=O)NCCc1cc2ccc(C)cc2[nH]c1=O	-3%	i	21µM*	9%	-4	-5
CCCCn1c(SCC(=O)Nc2cccc(OC)c2)nc2ccc(N3CCOCC3)cc2c1=O	16%	i	?	-3%	-4	.
O=C(Nc1cccc(Cl)c1Cl)C1CC(=O)N(c2ccc(Br)cc2)C1 (stereo not drawn)	5.8µM*	i	i	7%	-6	1
Cc1cccc(Nc2nc(N3CCCC3)nc(N3CCCC3)n2)c1	21µM*	i	9.2µM*	?	-2	4
COc1ccc(N2CCN(C(=O)CCc3ccc(S(=O)(=O)NC(C)(C)C)cc3)CC2)cc1	-3%	?	15µM*	?	-3	-1
COc1ccc(C(=O)NN/C=C/C(=O)c2ccc(Br)cc2)cc1	.	i	i	.	-2	2
CCN(CC)CCSc1nc2ccccc2n1Cc1ccccc1	27%	i	i	-10%	?	-75*
CC(NC(=O)c1ccnc(C(C)(C)C)c1)c1ccccc1 (stereo not drawn)	6%	?	18µM*	10%	17	5
Cc1ccc(CNC(=O)Cc2ccc(Br)cc2)cc1	6.5µM*	?	?	?	16	-9
N#CCCN(C(=O)CCl)c1cccc(Cl)c1	?	21µM*	?	2.6µM*	-8	2
CC1(C(=O)NS(=O)(=O)C2CC2)CCN(C(=O)c2cc(F)cc(F)c2)C1 (stereo not drawn)	.	i	i	.	.	.
COc1ccc(CN2CCNC(=O)C2CC(=O)NCc2cn3ccc(C)cc3n2)c(OC)c1 (stereo not drawn)	-10%	i	i	-6%	9	-7
CCOC(=O)c1cnc(SCC(=O)c2ccc3c(c2)OCCO3)nc1N	-5%	i	i	4%	-2	-1
Cc1ccc(C)c(S(=O)(=O)NCC(=O)OCC(=O)Nc2sccc2C(N)=O)c1	-2%	i	i	-2%	-3	-6
Cc1cccc(CSCC(=O)N2CCN(S(=O)(=O)c3ccccc3C#N)CC2)c1	.	i	?	.	-238*	8
Cc1ccc(NC(=O)c2ccccc2NS(=O)(=O)c2ccc(Cl)s2)cc1	9.2µM*	10µM*	7.3µM*	?	5	15
COc1nc(-c2ccccc2)ccc1-c1noc(-c2cccnc2)n1	-2%	i	i	-2%	9	8
O=C(Nc1ccc(Cl)c(-c2nc3ccccc3[nH]2)c1)c1cccnc1	1%	i	21µM*	3%	-20	9
COc1ccc(CN2CCNC(=O)C2CC(=O)NC2CCCCCCC2)cc1C (stereo not drawn)	2%	i	i	-11%	-5	0
CC(OC(=O)c1cccc(-n2cnnn2)c1)C(=O)N(C)c1ccccc1 (stereo not drawn)	22%	i	i	84%	-17	10
CN(C)C(=O)CCSC(SCCC(=O)O)c1cccc(/C=C/c2ccc3ccc(Cl)cc3n2)c1 (stereo not drawn)	?	.	.	-9%	.	.
O=C1COc2ccc(C(=O)c3ccccc3)cc2CN1	-7%	i	i	-1%	4	-2
CCN(CC)CCNC(=O)c1cn(CC)c2ccc(S(=O)(=O)N3CCc4ccccc4C3)cc2c1=O	6%	i	?	8%	1	1
O=C(Nc1ccccc1Sc1ccccc1)c1cnn2c1NC(=C1CC1)C=C2C(F)F	.	?	i	.	.	.
O=C(Nc1cccc(C(=O)O)c1)/C(=C/c1cccc([N+](=O)[O-])c1)NC(=O)c1cccc(Br)c1	-4%	i	i	-10%	-8	15
COC(=O)Nc1ccc(=O)n(Cc2c(Cl)cccc2Cl)c1	0%	i	i	-4%	3	-1
